FadD28 FP inh – blocks FadD28 binding to the bisubstrate probe; fluorescence polarization; inhibition, % at 12.5 µM; actives 0.22% (n = 360,000); in the data active = inhibition above about 8.5%, passing the limit was not always enough; inconclusive = no clear call, values can overlap the other calls
Mtb bLac sens – beta-lactam sensitization of Mtb H37Rv; M. tuberculosis H37Rv growth with meropenem, percent inhibition; inhibition, % at 25 µM; actives 0.27% (n = 330,000); AID 434955; call rule not given here;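 also: growth measured after seven days incubation then overnight dye step; 0% = bacteria only wells and 100% = bacteria with antibiotic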
PrP 5UTR inh – inhibition of PrP 5' UTR reporter expression | cell-based PrP 5' UTR mRNA reporter, plate reader | inhibition, % (no concentration beside the values) | actives 0.35% (n = 340,000); in the data active = inhibition above about 52%; also: 0 = median of the neutral control wells
UGM FP inh – blocks M. tuberculosis UGM enzyme | P9WIQ1 | actives 0.06% (n = 320,000) | inhibition, % at 10 µM | purified UGM, fluorescence polarization probe displacement; in the data active = inhibition above about 10%, passing the limit was not always enough; inconclusive = no clear call, values can overlap the other calls
BH1578 lux ind – inducers of Vibrio cholerae quorum light production without autoinducers; V. cholerae BH1578 lux reporter, luminescence, 6 h; activation, % at 18.7 µM; actives 0.16% (n = 350,000); in the data active = activation mostly above about 9.7%, no sharp cut-off; inconclusive = no clear call, values can overlap the other calls; inactive = mostly below about 3.7%
Rv3671c protease – Rv3671c (M. tuberculosis) protease inhibition | P9WHR9 | actives 0.048% (n = 320,000) | inhibition, % at 5.96 µM; in the data active = inhibition above about 38%;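 also: extracellular domain of Rv3671c used as enzyme; 0% = enzyme with DMSO and 100% = no enzyme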
Target sequence (P9WHR9 whole entry, looked up, the tested form may be a part): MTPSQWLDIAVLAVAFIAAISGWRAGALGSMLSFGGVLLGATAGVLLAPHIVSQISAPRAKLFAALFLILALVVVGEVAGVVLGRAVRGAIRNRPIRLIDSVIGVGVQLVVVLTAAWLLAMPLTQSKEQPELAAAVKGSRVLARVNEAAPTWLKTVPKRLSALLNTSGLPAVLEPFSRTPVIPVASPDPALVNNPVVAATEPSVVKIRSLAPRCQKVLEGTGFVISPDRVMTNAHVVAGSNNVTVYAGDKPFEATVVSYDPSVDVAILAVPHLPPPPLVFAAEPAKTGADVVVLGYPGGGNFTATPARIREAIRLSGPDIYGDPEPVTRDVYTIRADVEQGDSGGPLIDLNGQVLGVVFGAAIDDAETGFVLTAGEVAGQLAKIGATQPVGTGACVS
PrP 5UTR single – prion 5' UTR mRNA inhibition, cherry-pick retest | shares compounds with PrP 5UTR inh | cell-based prion protein 5' UTR reporter, plate reader | inhibition, % at 2.5 µM | actives 48% (n = 1,100); in the data active = inhibition above about 54%; inconclusive = no clear call, values can overlap the other calls
Active calls of the source: *; i = inactive; ? = inconclusive; . = no result shown. An excerpt weighted towards active compounds, which were near 0.76% of everything screened.

SMILES | FadD28 FP inh | Mtb bLac sens | PrP 5UTR inh | UGM FP inh | BH1578 lux ind | Rv3671c protease | PrP 5UTR single
O=C(Nc1cc([N+](=O)[O-])ccc1N1CCOCC1)c1cccs1 | 0.7 | 2.0 | -11.8 | 0.7 | . | 5.2 | .
COc1cc(CCN(C(=O)c2cccc(S(C)(=O)=O)c2)C(CCc2ccccc2)c2nc3ccccc3[nH]2)cc(OC)c1 (stereo not drawn) | 1.2 | . | . | . | . | . | .
N#C/C(=C\c1ccc([N+](=O)[O-])o1)c1nc2ccccc2[nH]1 | . | 100.1 | . | -1.8 | . | -23.9 | .
COc1ccc(NC(=O)COC(=O)Cc2c[nH]c3ccccc23)cc1OC | -2.6 | -8.3 | 68.4* | 0.9 | 1.4 | -9.2 | -24.1
CCC(=O)Nc1nnc(SCC(=O)Nc2ccc3c(c2)OCCO3)s1 | -1.7 | 1.2 | -2.6 | 3.0 | i | -9.4 | .
COc1ccc(C(=O)c2no[n+]([O-])c2C(=O)c2ccc(OC)cc2)cc1 | -3.4 | -5.7 | -19.0 | -0.2 | -4.5 | 4.5 | .
CCc1ccc(/C=C2\SC(=S)N(CCCC(=O)Nc3ccccn3)C2=O)cc1 | -0.1 | -2.8 | 57.2* | 0.6 | i | 3.2 | 55.1*
CCCCN=C[C@]12CCC(O)CC1(O)CCC1[C@@H]2CC[C@]2(C)[C@H](C3C=CC(=O)O3)CCC12O (stereo partly drawn) | -1.8 | -9.4 | 82.5* | -0.5 | i | -2.5 | 77.5*
Cc1ccc(CNC(=O)c2cc(=O)c3ccccc3o2)cc1 | -1.9 | 1.6 | -24.8 | 1.2 | -3.1 | -8.6 | .
COc1ccc(CN(C)CC(=O)Nc2ccccc2C(F)(F)F)cc1 | -1.9 | -1.5 | 80.6* | -1.1 | i | -2.2 | -19.2
O=C(NC(=S)N1CCN(CCO)CC1)C12CC3CC(CC(C3)C1)C2 | -1.6 | -7.1 | 79.7* | 0.3 | -0.4 | 5.4 | 1.1
CCN(CC(=O)Nc1c(F)cccc1F)C(=O)CSc1nc(C)cc(C)n1 | 0.1 | -2.0 | -9.6 | 1.5 | -0.3 | 2.4 | .
COc1ccccc1C(=O)Nc1ccc2c(c1)nc1n2CCN(Cc2ccccc2)C1 | -7.3 | 71.4 | 55.7* | 0.3 | -0.4 | 2.6 | -4.3
C=CCN=C1NN=C(c2cc(C)n(CC=C)c2C)CS1 | -1.5 | 79.7 | 82.7* | -0.4 | -0.2 | -0.1 | 78.8*
O=C1CC(C(=O)Nc2cc(Cl)ccc2Cl)n2ncnc2N1 (stereo not drawn) | -0.4 | -4.6 | 78.2* | 1.4 | i | -8.5 | -47.1
C/C(=N\NC(=O)c1ccccc1NC(=O)c1ccc(Cl)cc1)c1ccncc1 | -0.2 | 7.5 | 75.8* | -3.5 | -0.7 | -3.6 | 70.0*
CN1C2CCC1/C(=C/c1ccccn1)C(=O)/C2=C\c1ccccn1 | -0.6 | 99.1 | 78.1* | -0.2 | -0.1 | -0.2 | 91.1*
CC(Oc1ccccc1)C(=O)NC1C(=O)N2C1SC(C)(C)C2C(=O)O (stereo not drawn) | -1.2 | -3.7 | -18.4 | 0.4 | -0.2 | -16.7 | .
CC(=O)Nc1ccc(NC(=O)CSc2nncn2C)cc1 | -0.4 | -4.4 | -13.9 | 2.0 | i | 2.7 | .
CCOC(=O)N1CCN(C(=O)c2ccc(N(Cc3ccccc3Cl)S(C)(=O)=O)cc2)CC1 | -1.7 | -1.8 | -17.5 | 1.8 | -0.6 | -6.4 | .
CC(=Nc1ccccc1)C1=C(O)C(Cc2cccc(F)c2)NC1=O (stereo not drawn) | -2.0 | . | . | . | i | . | .
CC/C=C/CC(=O)N[C@@H](c1ccccc1)[C@@H](O)C(=O)O[C@H]1C[C@@]2(O)[C@@H](OC(=O)c3ccccc3)C3[C@](C)(C(=O)[C@H](OC(C)=O)C(=C1C)C2(C)C)[C@@H](O)C[C@H]1OC[C@@]31OC(C)=O (stereo partly drawn) | . | -6.1 | 59.2* | -2.1 | 0.1 | 0.6 | 85.0*
COc1cccc(NC(=O)CSc2nnc(-c3cc(C)n(-c4ccccc4)c3C)o2)c1 | 1.1 | 4.1 | 56.9* | -3.7 | -0.7 | -42.4 | 24.2
CCc1cc(C(=O)c2ccc(OC)cc2)c(N)s1 | 1.3 | -0.3 | -5.8 | 0.5 | 0.0 | 6.3 | .
Cc1ccc(NC(=O)COC(=O)C2CC(=O)N(Cc3ccccc3)C2)cc1F (stereo not drawn) | 0.8 | 0.2 | 35.8 | 0.0 | i | 0.8 | .
SMILES | FadD28 FP inh | Mtb bLac sens | PrP 5UTR inh | UGM FP inh | BH1578 lux ind | Rv3671c protease | PrP 5UTR single
C/C(O)=C(/C=NCC(=O)O)C(=O)Nc1nccs1 | -2.1 | 1.4 | -18.4 | 0.6 | i | -11.3 | .
CC(/C=C1\SC(=O)N(CCCC(=O)O)C1=O)=C\c1ccccc1 | 0.6 | 5.2 | 83.2* | -2.0 | 4.3 | -0.8 | 86.3*
CCOc1ccc(C(=O)COC(=O)Cn2[nH]c(=O)c3ccccc3c2=O)cc1 | -2.2 | . | . | . | -1.2 | . | .
COc1ccccc1C1CC(=O)Oc2cc(OC)c(OC)c(OC)c21 (stereo not drawn) | -2.9 | . | 92.0* | . | -0.6 | . | -11.7
COc1ccccc1CNC(=O)CCCc1cn(C)c2ccccc12 | 1.2 | -3.8 | 3.2 | 3.7 | i | . | .
Cn1c(=O)c2[nH]c(N=Nc3ccc(N)cc3N)nc2n(C)c1=O | -1.8 | -12.4 | 70.5* | -0.3 | -0.4 | -0.7 | -4.8
O=C(CNC(=O)c1ccc(Br)o1)NCC1CCCCC1 | . | 16.5 | -0.2 | -2.9 | i | -6.5 | .
Cc1cccc(CN(C)CCc2ccccn2)c1 | 2.0 | 0.1 | -1.1 | 4.4 | i | 15.0 | .
COc1ccc(S(=O)(=O)n2nc(-c3ccc(Cl)cc3)cc2N)cc1OC | -1.0 | -12.6 | 55.8* | -0.7 | -0.2 | -0.3 | 0.9
COc1ccc(CN=C(Nc2ccccc2)SC2CC(=O)NC2=O)cc1 (stereo not drawn) | -0.8 | -1.1 | -40.2 | -2.3 | -0.3 | 0.4 | .
CC(=O)Nc1ccc(Nc2nc(C)cc(C)n2)cc1 | -1.1 | 2.2 | -12.4 | 2.3 | -0.3 | 5.9 | .
COc1ccccc1CNC(=O)CCc1cn(C)c2ccccc12 | -2.9 | -0.7 | 66.2* | -0.3 | -6.2 | 5.0 | -0.6
COc1ccc(NC(=O)CCNC(=O)c2ccccc2Cl)cc1OC | . | 0.2 | -8.0 | 2.6 | i | 7.5 | .
COc1ccc(C(=O)NN(C)c2nc(C(F)(F)F)nc3ccccc23)cc1 | -3.1 | 2.7 | 70.6* | -1.0 | -0.5 | -2.1 | 90.2*
O=C1C=C(Nc2cccc3cccnc23)c2ccccc2C1=O | 5.3 | 14.3 | 64.2* | -2.0 | -0.4 | -11.9 | -36.4
COc1ccc(CCNC(=O)[C@@H](NC(=O)N2CC(=O)Nc3ccccc32)C(C)C)cc1OC | -4.3 | -3.2 | -13.6 | -0.4 | -0.4 | 4.3 | .
CCOC(=O)/C(C#N)=C1/C=Nc2ccccc2N1 | -4.1 | 2.4 | -14.8 | 0.3 | -0.3 | 1.1 | .
COc1ccc2cc(C3(C)NC(=O)N(CC(=O)N4CCCCC4)C3=O)ccc2c1 (stereo not drawn) | 0.4 | -8.4 | -29.8 | -4.0 | 3.3 | 4.9 | .
CCC(C)(C)NC(=O)CN(C(=O)CCC(=O)Nc1nccs1)c1ccccc1C | -2.0 | -1.9 | -1.6 | -0.7 | i | -5.1 | .
O=C(Cc1cccc(NC(=O)C2CCN(C(=O)C3CCCCC3)CC2)c1)Nc1cccc(C(=O)N2CCCCC2)c1 | -0.1 | . | -26.6 | . | -0.8 | . | .
CC(=O)OCC12CC(OC(=O)CC(C)C)C(C)=CC1OC1C(O)C(OC(C)=O)C2(C)C12CO2 (stereo not drawn) | -0.6 | . | 90.6* | . | i | . | 92.6*
COc1ccc(N=CC2=C(O)c3ccccc3C2=O)c(OC)c1 | -0.2 | 1.1 | 69.0* | -1.7 | i | 1.1 | 64.2*
CC(C)(C)c1ccc(C(=O)N2CCCCCC2=O)cc1 | -0.5 | -11.7 | 58.9* | 0.9 | 6.7 | 5.9 | ?

Bioassay records (PubChem)
